Several values for one entry are separate records, joined by “and”; a condition that tells them apart may be missing. Equal values may be shown once. About 300 (9.4%) of roughly 3,200 compounds showed activity. The sample as a whole holds a higher share of actives than the screen did.
Tested on: A673/TR/shEF
Test: cell viability (LOESS-normalised, relative to median of negative controls) (log2 ratio); higher = more viable cells (less compound effect), active = hit call of the paper (over 3 MAD below the median)
Details: treatment time: 72 h
In short: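 Doxycycline, present or absent from 24 h before compounds, was used to induce EWS-FLI1 shRNA knockdown in A673/TR/shEF Ewing sarcoma cells at 1,500 per well in 384-well plates. Cells then received library compounds at two or more concentrations, or DMSO controls, for three days. Viability was measured by CellTiter-Glo luminescence on an Envision reader, and per-plate LOESS correction, division by the negative-control median and log2 transformation followed.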

[1] = 0.25 µM, library screen: screen1, EWS-FLI1 expression: high (no doxycycline)
[2] = 0.25 µM, library screen: screen1, EWS-FLI1 expression: low (doxycycline-induced shRNA knockdown)
[3] = 2.5 µM, library screen: screen1, EWS-FLI1 expression: high (no doxycycline)
[4] = 2.5 µM, library screen: screen1, EWS-FLI1 expression: low (doxycycline-induced shRNA knockdown)
[5] = 0.25 µM, library screen: screen2, EWS-FLI1 expression: high (no doxycycline)
[6] = 0.25 µM, library screen: screen2, EWS-FLI1 expression: low (doxycycline-induced shRNA knockdown)
[7] = 2.5 µM, library screen: screen2, EWS-FLI1 expression: high (no doxycycline)
[8] = 2.5 µM, library screen: screen2, EWS-FLI1 expression: low (doxycycline-induced shRNA knockdown)

Measured: cell viability (log2)

CC1(C)COC(CC(=O)O)CN1 (stereo not given)
inactive: [1] 0.11 | [2] 0.00312 | [3] 0.108 | [4] 0.0408

CCSc1nnc(-c2ccc([N+](=O)[O-])cc2)n1-c1ccccc1
inactive: [1] 0.0862 | [2] 0.0888 | [3] 0.0629 | [4] 0.153

COc1ccc(CN2CCN(Cc3ccc([N+](=O)[O-])cc3)CC2)cc1OC
inactive: [1] 0.0472 | [2] 0.118 | [3] 0.097 | [4] 0.0942

CCOc1cccc(C(=O)c2ccc(O)c(O)c2O)c1
inactive: [1] 0.0703 | [2] 0.005 | [3] 0.0783 | [4] 0.0694

CCOC(=O)c1oc2c(OC)c(O)cc(O)c2c(=O)c1-c1cc(OC)c(OC)c(OC)c1
inactive: [1] 0.036 | [2] 0.0305 | [3] -0.00359 | [4] -0.108

CC(C)CCCC(C)C1CCC2C3CC=C4CC(=O)CCC4(C)C3CCC12C (stereo not given)
inactive: [1] 0.0196 | [2] 0.0967 | [3] 0.0967 | [4] 0.133

CCC(C)C(=O)c1c(O)c(C)c2oc3c(C)c(O)c(C(=O)C(C)CC)c(O)c3c2c1O (stereo not given)
active: [3] -0.592
inactive: [1] 0.0233 | [2] 0.116 | [4] -0.0271

COCCOC(=O)C1=C(C)NC2=C(C(=O)CCC2)C1c1ccc(C)s1 (stereo not given)
inactive: [1] -0.0698 | [2] 0.0631 | [3] 0.0308 | [4] 0.207

COc1cc(C(=O)N2CCOCC2)c([N+](=O)[O-])cc1OC
inactive: [1] 0.0993 | [2] 0.0316 | [3] 0.0928 | [4] -0.0159

CC(=O)O[C@H]1CC[C@@]2(C)C(C[C@@H](OC(C)=O)[C@@]3(C)C4=CC(=O)OC(c5ccoc5)[C@]4(C)CCC23)C1(C)C (stereo not given in full)
inactive: [1] 0.121 | [2] 0.145 | [3] 0.126 | [4] 0.124

CC1(O)/C=C\C=C(\CO)C2CC(C)(C)C2(O)CC1 (stereo not given)
inactive: [1] 0.0666 | [2] 0.000836 | [3] 0.128 | [4] 0.00974

NNCCc1ccccc1
active: [7] -0.435 | [8] -0.392
inactive: [1] 0.0542 | [2] 0.11 | [5] 0.136 | [6] -0.0727 | [3] 0.2 | [4] 0.188

COC(=O)Nc1ccc(S(=O)(=O)N2C(C)CCCC2C)cc1 (stereo not given)
inactive: [1] 0.0592 | [2] 0.103 | [3] 0.0767 | [4] 0.0829

NC(=O)NC(=O)Cc1ccccc1
inactive: [1] 0.103 | [2] 0.215 | [3] 0.184 | [4] 0.139

CCCCCCCCCCCCCCCCCC(=O)OC[C@H](COP(=O)(O)OCC(O)COP(=O)(O)OC[C@@H](COC(=O)CCCCCCCCCCCCCCCCC)OC(=O)CCCCCCCCCCCCCCCCC)OC(=O)CCCCCCCCCCCCCCCCC (stereo not given in full)
inactive: [1] 0.0223 | [2] 0.0715 | [3] 0.128 | [4] 0.138

CCCCC(CC)CN=C(N)NC(N)=NCCCCCCN=C(N)NC(N)=NCC(CC)CCCC (stereo not given)
inactive: [1] 0.103 and 0.0973 | [2] 0.044 and 0.0691 | [3] 0.127 and 0.022 | [4] 0.0795 and 0.0454

Cc1cc(Nc2ccc(O)cc2)n2c(nc3ccccc32)c1C#N
inactive: [1] 0.079 | [2] 0.0759 | [3] 0.0987 | [4] 0.0687

COC(=O)C1=C(C)N=C2SCCC(=O)N2C1c1ccc(OC)cc1 (stereo not given)
inactive: [1] 0.0178 | [2] 0.0759 | [3] 0.0162 | [4] 0.0699

COc1cc2c(cc1-c1coc3c4c(c(OC)cc3c1=O)OC(C)(C)C=C4)OCO2
inactive: [1] 0.082 | [2] 0.0865 | [3] 0.173 | [4] 0.0953

COc1cccc(N2C(=O)C(=Cc3cccc(O)c3)SC2=S)c1
inactive: [1] 0.113 | [2] 0.0758 | [3] 0.133 | [4] 0.182

COc1c2c(cc3ccoc13)C(=O)[C@H]1c3cc4c(cc3OC[C@H]1O2)OCO4
inactive: [1] 0.0834 | [2] 0.0158 | [3] 0.0793 | [4] -0.0539

COc1ccc(-c2c(OC)c3c(OC)c4c(cc3oc2=O)OC(C)(C)C=C4)cc1
inactive: [1] 0.0786 | [2] 0.00334 | [3] 0.211 | [4] 0.00828

COc1cc(C2NC(=S)NC(C)=C2C(=O)Nc2cccc(Cl)c2)cc(OC)c1OC (stereo not given)
inactive: [1] 0.123 | [2] 0.0893 | [3] 0.204 | [4] 0.0553

CC(C)=CCc1c(O)c(C(=O)CC(C)C)c2oc(=O)cc(-c3ccccc3)c2c1O
inactive: [1] 0.0516 | [2] 0.00347 | [3] 0.107 | [4] 0.0124

COc1ccc(OC)c(C2NC(=O)NC(C)=C2C(=O)Nc2ccccc2Cl)c1 (stereo not given)
inactive: [1] 0.0793 | [2] 0.107 | [3] 0.0921 | [4] 0.116

CC(=O)O[C@@H]1C[C@H]2C(C)(C)C(=O)[C@@H]3O[C@@H]3[C@]2(C)[C@H]2CC[C@@]3(C)[C@H](c4ccoc4)OC(=O)[C@H]4O[C@]43[C@@]21C
inactive: [1] 0.0357 | [2] 0.0669 | [3] 0.155 | [4] 0.138

COc1ccc(-c2coc3cc(O)ccc3c2=O)cc1
active: [1] -0.6
inactive: [2] 0.0672 | [3] 0.234 | [4] 0.103

COc1ccc(-c2coc3cc(OC)ccc3c2=O)cc1
inactive: [1] 0.121 | [2] 0.0353 | [3] 0.128 | [4] 0.0908

O=c1c(-c2ccc(O)cc2)coc2cc(O)ccc12
inactive: 0.025 µM, library screen: screen1, EWS-FLI1 expression: high (no doxycycline) -0.0377 | 0.025 µM, library screen: screen1, EWS-FLI1 expression: low (doxycycline-induced shRNA knockdown) -0.0297 | 0.103 µM, library screen: screen3, EWS-FLI1 expression: high (no doxycycline) 0.0817 | 0.103 µM, library screen: screen3, EWS-FLI1 expression: low (doxycycline-induced shRNA knockdown) 0.0853 | [1] 0.184 | [2] 0.0911 | [5] 0.184 | [6] 0.099 | 0.308 µM, library screen: screen3, EWS-FLI1 expression: high (no doxycycline) 0.12 | 0.308 µM, library screen: screen3, EWS-FLI1 expression: low (doxycycline-induced shRNA knockdown) 0.0897 | 0.926 µM, library screen: screen3, EWS-FLI1 expression: high (no doxycycline) 0.0631 | 0.926 µM, library screen: screen3, EWS-FLI1 expression: low (doxycycline-induced shRNA knockdown) 0.0867 | [3] 0.11 | [4] 0.0867 | [7] 0.118 | [8] 0.117 | 2.8 µM, library screen: screen3, EWS-FLI1 expression: high (no doxycycline) 0.137 | 2.8 µM, library screen: screen3, EWS-FLI1 expression: low (doxycycline-induced shRNA knockdown) 0.123 | 8.3 µM, library screen: screen3, EWS-FLI1 expression: high (no doxycycline) 0.161 | 8.3 µM, library screen: screen3, EWS-FLI1 expression: low (doxycycline-induced shRNA knockdown) 0.0904 | 25 µM, library screen: screen1, EWS-FLI1 expression: high (no doxycycline) 0.0121 | 25 µM, library screen: screen1, EWS-FLI1 expression: low (doxycycline-induced shRNA knockdown) 0.0753 | 25 µM, library screen: screen3, EWS-FLI1 expression: high (no doxycycline) 0.114 | 25 µM, library screen: screen3, EWS-FLI1 expression: low (doxycycline-induced shRNA knockdown) 0.0782
